Measured values reported in PubChem BioAssay (NCATS).
Inconclusive results are not listed. Activity calls are given as the source filed them. Unless noted, calls follow the shape of the dose curve; as a rule, active = well fitted curve in the direction sought with a large enough effect; inconclusive = small, poorly fitted or top-dose-only effect, or another doubt; inactive = no such curve, though single readings can be large; an effect the other way counts as inactive or inconclusive.

Assays:
[1] = target: Cytochrome P450 2C9 (Homo sapiens) (UniProt P11712); test: qHTS for inhibitors of CYP2C9 against the NCATS DSHEA and TCM libraries (AID 1919973);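 also: luminogenic pro-luciferin CYP2C9 substrate turned into luciferin with NADPH regeneration; series mostly up to about 34 µM; % is scaled to controls: 0 for no effect and ±100 for the full control effect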
Cytochrome P450 2C9 (Homo sapiens), sequence (P11712 whole entry, looked up, canonical isoform): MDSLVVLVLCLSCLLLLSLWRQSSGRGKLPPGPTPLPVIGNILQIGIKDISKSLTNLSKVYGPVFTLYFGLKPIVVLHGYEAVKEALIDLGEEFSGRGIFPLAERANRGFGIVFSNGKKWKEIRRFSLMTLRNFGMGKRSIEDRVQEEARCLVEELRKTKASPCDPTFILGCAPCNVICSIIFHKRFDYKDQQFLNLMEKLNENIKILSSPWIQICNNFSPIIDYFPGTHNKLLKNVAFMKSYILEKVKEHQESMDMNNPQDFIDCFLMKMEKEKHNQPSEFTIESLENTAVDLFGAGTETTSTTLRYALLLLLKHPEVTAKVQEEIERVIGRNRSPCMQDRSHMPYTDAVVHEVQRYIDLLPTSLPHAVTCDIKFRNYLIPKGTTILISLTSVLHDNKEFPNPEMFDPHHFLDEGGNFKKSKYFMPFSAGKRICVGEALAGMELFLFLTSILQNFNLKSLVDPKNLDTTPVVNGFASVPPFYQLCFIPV
Summary of the method: (§1)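 Concentration-response screening with isoform-matched pro-luciferin substrates. The CYP reaction was initiated by NADPH regenerating solution and ran 30-45 min in darkness at room temperature.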

[2] = target: Cytochrome P450 2C19 (Homo sapiens) (UniProt P33261); test: qHTS for inhibitors of CYP2C19 against the NCATS DSHEA and TCM libraries (AID 1919974);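 also: luminescence from luciferin released by CYP2C19 oxidation of a pro-luciferin substrate; % is scaled to controls: 0 for no effect and ±100 for the full control effect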
Cytochrome P450 2C19 (Homo sapiens), sequence (P33261 whole entry, looked up): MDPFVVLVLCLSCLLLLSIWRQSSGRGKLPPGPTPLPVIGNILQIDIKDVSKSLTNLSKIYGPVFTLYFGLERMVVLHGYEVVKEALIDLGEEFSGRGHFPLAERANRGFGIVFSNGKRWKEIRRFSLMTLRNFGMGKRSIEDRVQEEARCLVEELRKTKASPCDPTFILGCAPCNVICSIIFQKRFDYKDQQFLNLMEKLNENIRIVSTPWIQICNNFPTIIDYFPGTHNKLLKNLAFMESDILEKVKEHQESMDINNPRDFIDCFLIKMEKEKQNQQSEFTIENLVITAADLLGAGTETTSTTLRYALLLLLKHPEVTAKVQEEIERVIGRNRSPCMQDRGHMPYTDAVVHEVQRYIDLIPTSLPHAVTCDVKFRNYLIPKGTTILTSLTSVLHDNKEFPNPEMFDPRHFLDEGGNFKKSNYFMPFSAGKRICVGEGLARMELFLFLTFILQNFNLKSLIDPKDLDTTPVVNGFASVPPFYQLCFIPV
Summary of the method: as §1

[3] = KB-3-1 P-gp reporter qHTS against the NCATS DSHEA and TCM libraries (AID 1919975); also: 0% is about no effect
Text: (§2) Assay Development and Screening Technology Laboratory (ADST)
(§3) National Center for Advancing Translational Sciences (NCATS), Rockville, MD
(§4) National Institute of Health (NIH), Bethesda, Maryland
(§5) Dietary Supplements and Natural Products have minor oversight of their safety and efficacy. We assembled a collection of Dietary Supplements and Natural Products (DSNP) as well as Traditional Chinese Medicinal (TCM) Plant extracts, which were screened against an in vitro panel of assays, including a liver cytochrome p450 enzyme panel, CAR/PXR signaling pathways, and P-gp transporter assays, to assess their activity. This pipeline facilitated the interrogation of Natural Product-Drug Interaction (NaPDI) through prominent metabolizing pathways. In addition, we compared the activity profiles of the DSNP/TCM substances with those of an approved drug collection. Many of the approved drugs have well-annotated mechanisms of action (MOA) while the MOAs for most of the DSNP and TCM samples remain unknown. Based on the premise that compounds with similar activity profiles tend to share similar targets or MOA, we clustered the library activity profiles to identify overlap with the NCATS Pharmaceutical Collection to predict the MOAs of the DSNP/TCM substances. Overall, we highlight four significant bioactivity profiles (measured by p-values) as examples of this prediction. To assess broad cytotoxicity, we employed screening against a HepG2 cell line. In addition, transporter-mediated drug interactions are utilized in the characterization of DDIs using a P-glycoprotein (P-gp) assays. To profile potential P-gp activity, a differential cell viability was measured against two cell lines: a parental KB-3-1 human cervical adenocarcinoma cell line and the drug-resistant subline KB-8-5-11 that overexpresses P-gp.
(§6) To this end, we profiled both collections for potential CAR and/or PXR activity, employing a previously published 1536-well qHTS assay.
(§7) [1] Lee TD, et al. A High-Throughput Screen of a Library of Therapeutics Identifies Cytotoxic Substrates of P-glycoprotein. Mol Pharmacol. Nov 2019;96(5):629-640. doi:10.1124/mol.119.115964
(§8) PROTOCOL TABLE (as described by Inglese J, Shamu CE and Guy RK. 2007)
(§9) SEQUENCE No. (e.g., 1, 2, 3, etc.); PARAMETER (e.g., Cells, Incubation, Reagent, etc.); VALUE; DESCRIPTION.
1; Cells; 5 uL; KB-3-1 cells, white solid-bottom tissue treated Greiner plate.
2; Incubation; 4 hrs; 37C, 95% humidity, 5% CO2.
3; Compounds and control; 23 nL; Kalypsis pin tool (Wako USA) equipped with a 1536-well pin head to transfer to the assay plates.
4; Incubation; 72 hrs; 37C, 95% humidity, 5% CO2.
5; Reagent; 2.5 uL; CellTiter-Glo.
6; Centrifuge; 1000 RPM; 15 seconds.
7; Incubation; 30 min; room temperature.
8; Read; Luminescence; ViewLux plate reader.
(§10) NOTES (numbers refer to Sequence numbers above)
1. Cell line KB-3-1 and its colchicine-selected, P-gp-overexpressing subline KB-8-5-11 were maintained in DMEM (Thermofisher catalog #11965) with 10% FBS and 1% penicillin/streptomycin at 37C in 5% CO2. For the screen, assay medium was identical to culture medium. Briefly, 5 uL of cells at 1 x 10^5 cells/mL (500 cells/well) were dispensed into a 1536-well white solid-bottom tissue treated plate (Greiner Bio-One) using a Multidrop Combi dispenser.
2. Plates were incubated at 37C, 95% humidity, 5% CO2 for ~4 hours to allow for cell attachment.
3. Compounds and intraplate control (Bortezomib; final concentration range 228 pM - 7.5 uM) were transferred (16 nL) via pintool (Wako Automation), for a final concentration of 15.6 nM - 30.0 uM (most substances).
4. Plates were incubated for ~72 hours at 37C, 95% humidity, 5% CO2.
5. Plates were then dispensed with 2.5 uL of CellTiter-Glo.
6. The assay plates were centrifuged for 15 seconds at 1,000 RPM's.
7. The plates were incubated for 30-minute at room temperature.
8. Luminescence intensity was detected using a PerkinElmer ViewLux microplate reader.
[…]

[4] = target: Cytochrome P450 1A2 (Homo sapiens) (UniProt P05177); test: qHTS for inhibitors of CYPIA2 against the NCATS DSHEA and TCM libraries (AID 1919976);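 also: light from luciferin formed by CYP1A2 from a pro-luciferin substrate; series mostly up to about 37 µM; % is scaled to controls: 0 for no effect and ±100 for the full control effect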
Cytochrome P450 1A2 (Homo sapiens), sequence (P05177 whole entry, looked up): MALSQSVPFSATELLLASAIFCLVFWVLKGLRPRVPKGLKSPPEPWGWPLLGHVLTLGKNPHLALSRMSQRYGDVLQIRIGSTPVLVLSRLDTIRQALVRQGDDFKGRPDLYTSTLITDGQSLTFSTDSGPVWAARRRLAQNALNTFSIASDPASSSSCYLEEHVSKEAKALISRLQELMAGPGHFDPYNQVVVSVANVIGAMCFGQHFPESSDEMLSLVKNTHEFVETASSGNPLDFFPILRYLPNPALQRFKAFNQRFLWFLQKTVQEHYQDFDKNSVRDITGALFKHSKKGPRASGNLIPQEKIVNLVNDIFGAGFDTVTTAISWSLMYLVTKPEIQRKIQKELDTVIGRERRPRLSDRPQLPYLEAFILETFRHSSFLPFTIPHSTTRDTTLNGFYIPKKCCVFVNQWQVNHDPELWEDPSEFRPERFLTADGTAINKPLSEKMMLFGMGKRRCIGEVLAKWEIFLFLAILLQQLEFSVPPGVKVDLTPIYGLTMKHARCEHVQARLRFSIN
Summary of the method: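 Enzyme and pro-luciferin substrate, or substrate alone as no-enzyme background, are pre-incubated with test samples for 15 min at room temperature. NADPH regeneration system (1x final) initiates a 30-45 min dark reaction; luciferase detection reagent follows before luminescence reading.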

[5] = qHTS Counterscreen for compound interference against the NCATS DSHEA and TCM libraries (AID 1919978); settings: firefly luciferase detection reagent interference, luminescence;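 also: compounds preincubated with 1 µM D-luciferin or buffer before detection reagent; % of control where 0% means no effect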
Summary of the method: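 Luminescence counterscreen for detection-kit interference: compounds at 19.5 nM–39.8 uM final, 15 min RT with 1 uM D-luciferin or buffer only; detection reagent added, 30 min RT, then read.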

[6] = Dual reporter qHTS for agonist of Pregnane X Receptor (hPXR) against the NCATS DSHEA and TCM libraries: Fluorescence readout (AID 1920058); also: 0% is about no effect
Summary of the method: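 Cells were plated at 2000 per well and allowed to attach for 5 h. Test substances were pinned in and incubated roughly 24 h. CellTiter-Fluor was then added and fluorescence measured after 1 h.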

[7] = target: Nuclear receptor subfamily 1 group I member 2 (Homo sapiens) (UniProt O75469); test: Dual reporter qHTS for agonist of Pregnane X Receptor (hPXR) against the NCATS DSHEA and TCM libraries: Luminescence readout (AID 1920059); also: 0% is about no effect
Nuclear receptor subfamily 1 group I member 2 (Homo sapiens), sequence (O75469 whole entry, looked up): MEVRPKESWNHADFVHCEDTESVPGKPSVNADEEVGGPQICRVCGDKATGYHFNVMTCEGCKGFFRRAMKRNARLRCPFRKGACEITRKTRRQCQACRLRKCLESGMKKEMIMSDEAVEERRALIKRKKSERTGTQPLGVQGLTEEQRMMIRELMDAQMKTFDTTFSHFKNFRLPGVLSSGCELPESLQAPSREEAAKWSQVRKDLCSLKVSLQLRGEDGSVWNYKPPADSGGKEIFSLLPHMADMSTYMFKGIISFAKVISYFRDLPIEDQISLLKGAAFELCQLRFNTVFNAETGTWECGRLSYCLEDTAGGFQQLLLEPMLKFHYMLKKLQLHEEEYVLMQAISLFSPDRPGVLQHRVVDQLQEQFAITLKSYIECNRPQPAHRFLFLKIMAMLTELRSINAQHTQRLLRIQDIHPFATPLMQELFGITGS
Summary of the method: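 Luminescent PXR reporter read (ONE-Glo) after a CellTiter-Fluor viability read, following 24 h, 37C treatment of HepG2 cells stably carrying hPXR-Luc.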

[8] = target: Nuclear receptor subfamily 1 group I member 2 (Homo sapiens) (UniProt O75469); test: Dual reporter qHTS for antagonist of Pregnane X Receptor (hPXR) against the NCATS DSHEA and TCM libraries: Luminescence Readout (AID 1920060);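 also: HepG2 cells carrying hPXR luciferase reporter stimulated with rifampicin at 2 µM; 0% is about no effect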
Text: as §2, §3, §4, §5, §6, §7
For PXR luciferase reporter gene assays, we used hPXR-LucHepG2cells provided by Dr. Taosheng Chen (Department of Chemical Biology and Therapeutics, St. Jude Children's Research Hospital). Cells were cultured in EMEM supplemented with 10% fetal bovine serum, 100U/mL penicillin and 100ug/mL streptomycin, and 500ug/mL of geneticin.
as §8, §9
1; Cells; 5 uL; hPXR-LucHepG2; white solid-bottom Greiner plate.
2; Incubation; 5h; 37C, 95% humidity, 5% CO2
3; Compounds and control; 23 nL; Kalypsis pintool (Wako USA).
4; Reagent; 1uL; rifampicin (RIF) in the antagonist mode.
6; Reagent; 1 uL; CellTiter-Fluor detection reagent.
7; Incubation; 1 hr; 37C, 5% CO2.
8; Read; Fluorescence; ViewLux plate reader.
9; Reagent; 4 uL; ONE-Glo Luciferase detection reagent.
10; Incubation; 30 min; room temperature.
11; Read; Luminescence; ViewLux plate reader.
as §10
1. Briefly, 5uL of hPXR-LucHepG2 cells in phenol red-free DMEM containing 5% charcoal-stripped FBS, 1 mM sodium pyruvate (Invitrogen), 2 mM L-glutamine (Invitrogen), and 100 U/mL penicillin and 100ug/mL streptomycin were dispensed using a BioRAPTR FRD at 4 x 10^5cells/mL (2000cells/well) in tissue culture-treated 1536-well white assay plates (GreinerBio-One).
2. Plates were incubated for 5h at 37C, 95% humidity, and 5% CO2 to allow for cell attachment.
3. Compounds (final concentration for most substances ranged from 15.6 nM to 45.9uM), positive SPA70 (final concentration range of 2.8 nM to 92uM for the antagonist mode), and cytotoxicity control tetraoctyl ammonium bromide (final concentration of 92uM) were transferred (23 nL) via pintool (Wako Automation).
4-5. […]

[9] = Dual reporter qHTS for antagonist of Pregnane X Receptor (hPXR) against the NCATS DSHEA and TCM libraries: Fluorescence Readout (AID 1920061); also: 0% is about no effect
Summary of the method: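 In antagonist mode, 2 uM rifampicin was added to hPXR-Luc HepG2 cells alongside test substances, incubated 24 h at 37 C; luminescence gave reporter activity, and CellTiter-Fluor fluorescence (405/540 nm) gave viability.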

[10] = qHTS drug screen for cell cycle checkpoint inhibitors in PARPi-resistant BRCA-mutant ovarian cancer cell lines. (AID 1963452; calls by dose curve; also: potency is read from the fitted curve at half-maximal effect); settings: PEO1/OlaR viability, CellTiter-Glo luminescence, 96 h; for Z-AUC: stronger effect = lower value
Summary of the method: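 PEO1, PEO4 and PEO1/OlaR ovarian cancer cells, 600 per well, exposed 96 h at 37C to a dilution series. Viability read by CellTiter-Glo luminescence, normalized to DMSO and empty wells; activity summarized as Z-AUC.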

[11] = measured here: PEO1 parental Z-AUC

In the case of `CC(C)=CCC[C@](C)(O)[C@H]1CC[C@]2(C)[C@@H]1[C@H](O)CC1[C@@]3(C)CC[C@H](O)C(C)(C)[C@@H]3[C@@H](O[C@@H]3O[C@H](CO)[C@@H](O)[C@H](O)[C@H]3O[C@@H]3O[C@H](CO)[C@@H](O)[C@H](O)[C@H]3O)C[C@]12C` (some centres undefined), the outcome [1] is reported as “inactive”, the Potency [2] is reported as “inactive” and the outcome [3] is reported as “inactive”. For the same molecule, the Potency [4] was “inactive”, the max response [5] was -4.33% (inactive) and the outcome [6] was “inactive”. For the same molecule, the outcome [7] was “inactive”, the outcome [8] was “inactive” and the outcome [9] was “inactive”.

With `Nc1nccn2c(C3CCC(C(=O)O)CC3)nc(-c3cc4cccc(Cl)c4[nH]3)c12` (centres undefined) the Z-AUC [10] was -0.361 (inactive), the Z-AUC [10, 11] was -0.773 and the Z-AUC ([10]; measured here: PEO4 Z-AUC) was -1.14.

For `CN(C)C/C=C/C(=O)Nc1cccc(C(=O)Nc2cccc(Nc3ncc(Cl)c(-c4c[nH]c5ccccc45)n3)c2)c1`, the Z-AUC [10] was -1.57 (inactive), the Z-AUC [10, 11] was -1.76 and the Z-AUC ([10]; measured here: PEO4 Z-AUC) was -1.32.

In the case of `Nc1ccc(/C=C/C(=O)NCc2cc3cc(-c4ccc(C(=O)N5CCC(F)(F)CC5)cc4)cc(-c4ccc(F)cc4)c3o2)cn1`, the Z-AUC [10] is reported as -0.388 (inactive), the Z-AUC [10, 11] is reported as -0.891 and the Z-AUC ([10]; measured here: PEO4 Z-AUC) is reported as -0.788.

In the case of `Cc1nc([C@](C)(O)CO)sc1-c1cnc(N)c(O[C@H](C)c2cc(F)ccc2-n2nccn2)c1`, the Z-AUC [10] is reported as 1.59 (inactive), the Z-AUC [10, 11] is reported as 0.437 and the Z-AUC ([10]; measured here: PEO4 Z-AUC) is reported as -0.14.

For `Cc1cc(Nc2cc(N3CCN(C)CC3)nc(/C=C/c3ccccc3)n2)n[nH]1`, the Potency [10] was 490 nM (active), the Z-AUC [10, 11] was -1.58 and the Z-AUC ([10]; measured here: PEO4 Z-AUC) was -1.32.
